# Data as given in PubChem BioAssay (Tox21).
# Results filed as inconclusive are left out. Where a call stands in place of a potency, no number is given. The source made the active and inactive calls. Unless noted, calls come from the whole dose curve; as a rule, active = well fitted curve in the direction sought with a large enough effect in the repeat runs; inconclusive = weak or mixed curves; inactive = no such curve, though single readings can be large; an effect the other way counts as inactive or inconclusive.
# How the values were obtained:
# [1] = A CellTox Green Cytotoxicity Assay to monitor cytotoxicity in HepG2 cells - 8 hour (AID 1224890); note: nearly all actives have a fitted effect of over 45% in size
# Method in brief: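 HepG2 cells, 600/well, preincubated 5 h with CellTox Green dye, then exposed to Tox21 compounds in DMSO at 37 C for up to 40 h. Dead-cell DNA fluorescence read at the indicated time point.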
# [2] = qHTS assay to identify small molecule antagonists of the estrogen receptor alpha (ER-alpha) signaling pathway using the BG1 cell line in the presence of 0.1 nM 17-beta-estradiol - cell viability counter screen (AID 1259241); note: nearly all actives have a fitted effect of over 40% in size
# Method in brief: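 VM7Luc4E2, 4,000 cells/well, phenol red-free medium + 10% charcoal-stripped FBS; 24 hr plating; cpd + 0.1 nM E2 final, 22 hr 37C/5% CO2; CellTiter-Fluor 30 min, fluorescence.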
# [3] = qHTS assay to identify small molecule antagonists of the androgen receptor (AR) signaling pathway using the MDA cell line in the presence of 0.5 nM R1881 - cell viability counter screen (AID 1259242); note: nearly all actives have a fitted effect of over 45% in size
# Method in brief: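 MDA-kb2 cells (MMTV-luciferase, AR/GR responsive) were treated with compounds plus 0.5 nM R1881 (final) for 16 hr at 37C, 0% CO2. Viability was then read in the same wells as live-cell protease fluorescence (CellTiter-Fluor, 30 min).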
# [4] = molecular target: Estrogen receptor (Homo sapiens) (UniProt P03372); assay: qHTS assay to identify small molecule antagonists of the estrogen receptor alpha (ER-alpha) signaling pathway using the BG1 cell line in the presence of 0.1 nM 17-beta-estradiol (AID 1259244); note: nearly all actives have a fitted effect of over 50% in size; note: potency is the fitted concentration of half-maximal effect
# Method in brief: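 VM7Luc4E2 cells (endogenous full-length ER-alpha, 4×ERE-luciferase), kept 5 days in phenol red-free, charcoal-stripped FBS medium; 4,000 cells/well. Compounds added with 0.1 nM (final) 17beta-estradiol, 22 hr at 37C; luminescence read with ONE-Glo after 30 min.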
# [5] = qHTS assay to identify small molecule phospholipidosis (PLD) inducers (AID 1259344; active = well fitted curve in the direction sought with a large enough effect; an effect the other way counts as inactive or inconclusive)
# Method in brief: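 HepG2 cells on collagen I, attached 4 h at 37 C, were co-treated with compound and LipidTOX Red dye for 24 h at 37 C, then fixed with paraformaldehyde plus Hoechst 33342 and imaged by high-content microscopy for phospholipid accumulation.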
# [6] = qHTS assay to identify small molecule HDAC inhibitors (AID 1259364); note: nearly all actives have a fitted effect of over 45% in size; note: potency is the fitted concentration of half-maximal effect
# Method in brief: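 Wild-type HCT-116 cells, plated overnight at 37 C, exposed to compounds 2 hr at 37 C; luminogenic HDAC-Glo substrate then added 30 min at room temperature. Luminescence reports relative endogenous class I/II HDAC activity.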
# [7] = qHTS assay to identify small molecule HDAC inhibitors - cell viability counter screen (AID 1259365); note: series mostly up to about 92 µM; nearly all actives have a fitted effect of over 50% in size
# Method in brief: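 Luminescence from CellTiter-Glo, developed 30min at room temperature, reports viability of wild-type HCT-116 cells treated 2hr with compounds at 37 C and 5% CO2 after overnight plating.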
# [8] = molecular target: Androgen receptor (Homo sapiens) (UniProt P10275); assay: qHTS assay to identify small molecule antagonists of the androgen receptor (AR) signaling pathway using the MDA cell line in the presence of 0.5 nM R1881 (AID 1259243); note: nearly all actives have a fitted effect of over 50% in size
# Method in brief: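 MDA-kb2 cells (MMTV-luciferase, responsive to AR and GR) at 3,000/well, rested 5 h at 37C, 0% CO2, then given compounds plus 0.5 nM R1881 (final) for 16 hr. Luciferase read with ONE-Glo after 30 min at room temperature.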
# [9] = qHTS assay to identify small molecule agonists of the sonic hedgehog signaling (Shh) pathway - cell viability counter screen (AID 1259366); note: nearly all actives have a fitted effect of over 50% in size; note: potency is the fitted concentration of half-maximal effect
# Method in brief: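 Cytotoxicity counter screen run in the same wells as the Shh reporter assay. NIH/3T3 cells carrying a Gli1 response element–driven luciferase were treated with DMSO-dissolved compounds for 24hr, and live-cell protease activity was measured with CellTiter-Fluor.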
# [10] = qHTS assay to identify small molecule antagonists of the sonic hedgehog signaling (Shh) pathway - cell viability counter screen (AID 1259367); note: nearly all actives have a fitted effect of over 55% in size
# Method in brief: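 NIH/3T3-derived Gli1-Luc reporter cells (2,000 per well) rested 4 hr at 37 C, then received DMSO compounds plus conditioned medium. After 23 hr of treatment, CellTiter-Fluor was added for 1 hr at 37C and fluorescence read.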
# Androgen receptor (Homo sapiens), sequence (P10275 whole entry, looked up): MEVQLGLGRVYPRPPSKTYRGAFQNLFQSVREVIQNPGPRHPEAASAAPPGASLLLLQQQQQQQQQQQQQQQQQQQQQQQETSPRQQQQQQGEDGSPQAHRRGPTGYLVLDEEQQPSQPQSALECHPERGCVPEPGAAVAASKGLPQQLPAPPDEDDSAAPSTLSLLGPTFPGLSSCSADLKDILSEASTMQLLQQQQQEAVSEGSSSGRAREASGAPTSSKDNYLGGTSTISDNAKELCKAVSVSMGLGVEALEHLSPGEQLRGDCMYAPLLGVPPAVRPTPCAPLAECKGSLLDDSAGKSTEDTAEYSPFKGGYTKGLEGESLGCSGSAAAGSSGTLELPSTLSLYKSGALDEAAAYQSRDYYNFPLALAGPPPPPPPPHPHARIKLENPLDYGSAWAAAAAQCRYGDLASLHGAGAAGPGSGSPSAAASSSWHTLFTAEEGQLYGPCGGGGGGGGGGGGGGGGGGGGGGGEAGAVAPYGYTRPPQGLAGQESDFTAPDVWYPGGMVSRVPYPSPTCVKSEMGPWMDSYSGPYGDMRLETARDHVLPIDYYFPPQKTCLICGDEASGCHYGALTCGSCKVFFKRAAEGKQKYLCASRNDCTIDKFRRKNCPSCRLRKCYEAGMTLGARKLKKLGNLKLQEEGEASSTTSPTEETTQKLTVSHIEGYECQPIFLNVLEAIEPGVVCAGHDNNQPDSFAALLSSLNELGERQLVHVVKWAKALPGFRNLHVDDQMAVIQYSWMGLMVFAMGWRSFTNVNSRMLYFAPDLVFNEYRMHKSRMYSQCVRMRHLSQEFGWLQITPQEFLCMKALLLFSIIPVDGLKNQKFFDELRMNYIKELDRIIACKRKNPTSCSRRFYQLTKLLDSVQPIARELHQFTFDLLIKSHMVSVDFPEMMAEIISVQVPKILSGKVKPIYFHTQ
# Estrogen receptor (Homo sapiens), sequence (P03372 whole entry, looked up): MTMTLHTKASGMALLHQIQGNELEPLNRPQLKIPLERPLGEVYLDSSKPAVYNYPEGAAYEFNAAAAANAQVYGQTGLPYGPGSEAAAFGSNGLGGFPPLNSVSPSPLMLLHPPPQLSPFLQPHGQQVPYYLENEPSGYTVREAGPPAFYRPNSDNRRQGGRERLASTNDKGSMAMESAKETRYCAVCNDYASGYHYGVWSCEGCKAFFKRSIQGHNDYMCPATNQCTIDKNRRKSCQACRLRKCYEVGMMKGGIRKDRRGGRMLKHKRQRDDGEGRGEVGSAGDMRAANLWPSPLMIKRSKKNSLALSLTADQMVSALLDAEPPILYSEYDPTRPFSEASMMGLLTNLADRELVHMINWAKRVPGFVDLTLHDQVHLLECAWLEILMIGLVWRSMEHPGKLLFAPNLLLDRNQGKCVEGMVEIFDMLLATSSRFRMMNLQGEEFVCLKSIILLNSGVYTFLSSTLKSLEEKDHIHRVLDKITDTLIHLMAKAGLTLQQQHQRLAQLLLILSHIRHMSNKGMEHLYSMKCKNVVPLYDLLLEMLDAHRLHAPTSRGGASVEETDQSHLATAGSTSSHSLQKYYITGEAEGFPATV
Compound,Potency [1],Potency [2],Potency [3],Potency [4],Potency [5],Potency [6],Potency [7],Potency [8],Potency [9],Potency [10]
COC(=O)C1=C(C)NC(C)=C(C(=O)O[C@@H]2CCCN(Cc3ccccc3)C2)[C@@H]1c1cccc([N+](=O)[O-])c1,inactive,inactive,inactive,inactive,inactive,inactive,inactive,–,–,–
C1COC1,inactive,inactive,inactive,inactive,–,inactive,inactive,inactive,inactive,inactive
CC1(C)O[C@@H]2C[C@H]3[C@@H]4C[C@H](F)C5=CC(=O)C=C[C@]5(C)[C@H]4[C@@H](O)C[C@]3(C)[C@]2(C(=O)CO)O1,inactive,inactive,inactive,inactive,inactive,inactive,inactive,–,inactive,inactive
COC(=O)CCS,inactive,inactive,inactive,inactive,–,inactive,inactive,–,inactive,inactive
O=C(O)CCc1nc(-c2ccccc2)c(-c2ccccc2)o1,inactive,inactive,inactive,inactive,inactive,inactive,inactive,–,inactive,inactive
O=C1Cc2cc(Cl)ccc2N1,inactive,inactive,inactive,–,–,inactive,inactive,inactive,inactive,inactive
CCOc1ccccc1O[C@H](c1ccccc1)[C@H]1CNCCO1,inactive,inactive,inactive,inactive,inactive,–,–,–,–,–
O=C1NC(=O)c2cc([N+](=O)[O-])ccc21,inactive,inactive,inactive,inactive,–,inactive,inactive,inactive,inactive,inactive
C=C1c2cccc(O)c2C(O)=C2C(=O)[C@]3(O)C(O)=C(C(N)=O)C(=O)[C@@H](N(C)C)[C@@H]3[C@@H](O)[C@H]12,inactive,inactive,inactive,inactive,inactive,inactive,inactive,–,inactive,inactive
CCCCC(CC)CN (stereo not drawn),inactive,inactive,inactive,inactive,–,inactive,inactive,inactive,inactive,inactive
CCCCCCCC/C=C\CCCCCCCCCCCC(=O)O,inactive,inactive,inactive,inactive,–,inactive,inactive,inactive,inactive,inactive
NC1[C@H]2CN(c3nc4c(cc3F)c(=O)c(C(=O)O)cn4-c3ccc(F)cc3F)C[C@@H]12 (stereo partly drawn),inactive,inactive,inactive,–,–,inactive,inactive,inactive,21.1 µM (active),–
Clc1ccc(Nc2nnc(Cc3ccncc3)c3ccccc23)cc1,inactive,inactive,inactive,29.8 µM (active),–,inactive,inactive,–,–,–
CC/C=C1/OC(=O)c2ccccc21,inactive,inactive,inactive,–,–,inactive,inactive,inactive,–,–
CCC(=O)OC,inactive,inactive,inactive,inactive,–,inactive,inactive,inactive,inactive,inactive
CCc1ccccc1,inactive,inactive,inactive,inactive,–,inactive,inactive,–,inactive,inactive
Cc1cc(C)c(N)cc1C,inactive,inactive,inactive,inactive,–,inactive,inactive,–,inactive,inactive
CC(C)=CC(=O)C=C(C)C,inactive,inactive,inactive,inactive,–,inactive,inactive,–,inactive,inactive
CCCCCCCCCCC(=O)O,inactive,inactive,inactive,inactive,–,inactive,inactive,–,inactive,inactive
O=C(O)CCCCCCCCCCCBr,inactive,inactive,inactive,inactive,–,–,inactive,–,inactive,inactive
COc1cc(C(=O)NCCCCCC(=O)O)cc(OC)c1OC,inactive,inactive,inactive,inactive,–,inactive,–,–,inactive,inactive
O=C(/C=C/c1ccc(O)c(O)c1)O[C@@H]1C[C@@](OC(=O)/C=C/c2ccc(O)c(O)c2)(C(=O)O)C[C@@H](O)[C@@H]1O,inactive,inactive,inactive,inactive,–,inactive,–,–,inactive,inactive
C1C[C@@H]2[C@H]3CC[C@H](C3)[C@@H]2C1,inactive,inactive,inactive,inactive,–,inactive,–,–,inactive,inactive
COC(=O)CS,inactive,inactive,inactive,inactive,–,26.3 µM (active),inactive,–,inactive,inactive
CC(C)=CCC/C(C)=C/CC/C(C)=C/CCC(=O)OC/C=C(\C)CCC=C(C)C,inactive,inactive,inactive,inactive,–,inactive,inactive,–,inactive,inactive
O=C(CCc1ccc(O)cc1)c1c(O)cc(O)cc1O,inactive,inactive,inactive,inactive,–,inactive,inactive,–,inactive,inactive
